Compound activity from PubChem.
In the library only some 2.5% were active in any assay of this set; here they are far more common.
ASK1 inh = inhibitors of human ASK1 kinase; Q99683; AlphaScreen MKK6 phosphorylation by ASK1, luminescence; inhibition, % at 7.44 µM; actives 0.99% (n = 22,000); AID 1159602; in the data active = inhibition above about 35%;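 note: 0% = median of compound wells and 100% = no enzyme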
ULK1 primary = blocks human autophagy kinase ULK1 | O75385 | AlphaScreen Atg13 phosphorylation by ULK1, luminescence | inhibition, % at 5.96 µM | actives 1.9% (n = 30,000); in the data active = inhibition above about 43%;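 note: 0% = median of compound wells and 100% = no enzyme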
The depositor's hits bear a star; . = no result shown.

SMILES	ASK1 inh	ULK1 primary
O=C(N/N=C\c1ccc(-c2ccc([N+](=O)[O-])cc2)o1)c1cnccn1	.	-3
COc1ccc(CCNC(=O)C2CCN(c3ccc(Nc4ccncn4)nn3)CC2)cc1	-12	-2
Nc1nc(NC2CCN(Cc3ccccc3)CC2)nc2c1ncn2-c1ccsc1	3	13
CC(=O)Nc1ccccc1	.	58*
O=C(Nc1ccc2[nH]ncc2c1)[C@@H]1CCCN1	3	38
COc1cc2nc(Nc3ccc4ncccc4c3)nc(NCCN(C(C)C)C(C)C)c2cc1OC	-5	1
O=C(NCCCN1CCCC1=O)c1cccc(N2CCC(N3CCOCC3)CC2)n1	-6	-3
Fc1cc(-c2ccnc(Nc3ccc(-n4cnc(N5CCOCC5)n4)cc3)n2)cc(N2CCOCC2)c1	24	5
c1cn(-c2ccc(Nc3nc(NC4CC4)c4ncn(-c5ccsc5)c4n3)cc2)cn1	14	53*
Cc1cnc(-c2ccc(C(N)=O)cc2)nc1Nc1ccccc1	0	5
Cn1cc(-c2ccc3cnc(Nc4ccc(N5CCOCC5)cc4)nc3c2)cn1	19	84*
CNC(=O)c1cccnc1Nc1cc(NC(=O)Cc2ccc(OC)cc2)ncc1C(F)(F)F	0	43*
CCNc1cc(NCCc2ccc(OC)cc2)ncn1	-15	-14
CC(=O)Nc1ccc(NC(=O)c2ccnc(-c3ccc(C(=O)NC4CC4)cc3)c2)cc1	7	44*
Cc1ncn(-c2ccc(Nc3ncc4cccc(-c5cccc6c5ccn6C)c4n3)cc2)n1	-5	-5
CNC(=O)c1ccccc1Nc1cc(Nc2ccc(N3CCOCC3)cc2F)ncc1C(F)(F)F	-1	89*
Cn1nccc1Nc1ncc(C(=O)Nc2ccc(N3CCOCC3)cc2)s1	-9	-9
O=C([C@@H](O)c1ccc(Br)cc1)N1CCC(Nc2ccc3[nH]ncc3c2)CC1	-21	6
CN(C)c1ccc(C(=C2C=CC(=[N+](C)C)C=C2)c2ccccc2)cc1	.	9
CCOC(=O)c1c(-c2cnn(C)c2)ccc2cnc(Nc3ccc(-n4cnc(N5CCOCC5)n4)cc3)nc12	-8	60*
CC(C)n1cnc2c(Nc3ccc4c(c3)OCO4)nc(N3CCC(N4CCOCC4)CC3)nc21	10	23
O=C(NCCCN1CCCC1=O)c1ccnc(Nc2ncccn2)c1	-6	9
CNC(=O)c1cc(F)ccc1Nc1cc(Nc2cccc(OC)c2)ncc1C(F)(F)F	0	84*
CCS(=O)(=O)Nc1ccc(-c2ccnc(Nc3ccc(S(N)(=O)=O)cc3)n2)cc1	-8	60*
COc1cc(Nc2nc(Nc3ccncc3)nc3nc[nH]c23)cc(OC)c1OC	6	32
SMILES	ASK1 inh	ULK1 primary
CC(C)n1cnc2c(Nc3ccc(N4CCOCC4)cc3)nc(Nc3nc4ccccc4n3C)nc21	2	21
CC(=O)Nc1ccc(NC(=O)c2cc(N3CCOCC3)nc3ccccc23)cc1	-16	16
Cc1nc(C)n(-c2ccc(Nc3nccc(-c4cncc(F)c4)n3)cc2)n1	2	2
COc1cccc2c1OCC(c1nc3ccc(-c4ccnc(N)n4)cc3[nH]1)C2 (stereo not given)	-3	-2
CC(C)n1cnc2c(Nc3ccc4c(c3)OCO4)nc(Nc3ccc(-n4ccnc4)cc3)nc21	26	55*
CCCNc1cc(C)nc(-c2ccc(C(=O)NC3CC3)cc2)n1	4	0
c1cncc(CNc2nc(Nc3cccnc3)nc3c2ncn3C2CCCCC2)c1	-5	5
Cn1cc(-c2cccc3nc(Nc4ccc(-n5cnc(N6CCOCC6)n5)cc4)ncc23)cn1	9	15
Cc1cnc(Nc2cccc(N(C)C)c2)nc1Nc1ccc(N2CCOCC2)cc1	23	37
Cc1c(-c2cnn(C)c2)ccc2cnc(Nc3ccc(-n4cnc(N5CCOCC5)n4)cc3)nc12	-66	60*
COc1ccc(CC(=O)Nc2ncc3ccc(-c4cn[nH]c4)cc3c2C#N)cc1	-39	5
CCCNc1nc(Nc2cccc(N(C)C)c2)nc2cc(OC)c(OC)cc12	25	4
O=C1c2c(O)ccc(O)c2C(=O)c2c(NCCNCCO)ccc(NCCNCCO)c21	.	43*
CN1CCN(CCNC(=O)c2cccc(CN(C(=O)c3nc4ccc(-c5cn[nH]c5)cc4s3)C3CC3)c2)CC1	-37	53*
COc1ccc(-c2ncc(C)c(Nc3ccccc3)n2)cn1	11	-24
c1ccc(-n2cnc3c(Nc4ccc(N5CCOCC5)cc4)nc(N4CCc5ccccc5C4)nc32)cc1	23	6
COc1cc2nc(N3CCOCC3)nc(Nc3ccccc3)c2cc1OC	-6	-19
c1cnc2ccc(Nc3nc(Nc4ccc5c(c4)OCO5)c4ncn(-c5ccsc5)c4n3)cc2c1	-48	-7
c1ccc(CNc2cc(Nc3ccncc3)ncn2)cc1	-16	20
O=C(Nc1ccc(N2CCOCC2)cc1)c1ccnc(Nc2ccncc2)c1	-22	49*
CS(=O)(=O)c1ccc(NCCc2ccccc2)cc1	.	68*
NC(=O)c1ccccc1Nc1cc(NC(=O)Cc2ccc(F)c(F)c2)ncc1C(F)(F)F	-21	19
COc1cc(Nc2nc(Nc3ccc(-n4ccnc4)cc3)ncc2C)cc(OC)c1OC	12	60*
COc1cnc(Nc2ccc(N3CCOCC3)cc2)nc1Nc1ccccc1C(N)=O	-83	85*
c1ccc(-c2nc(NCCCn3ccnc3)cc(-c3ccccn3)n2)cc1	.	-19
SMILES	ASK1 inh	ULK1 primary
O=C(Cc1cn(-c2ccc(Nc3ccc(-n4ccnc4)cc3)nn2)c2ccccc12)NCc1ccccc1	8	16
CNC(=O)c1ccccc1Nc1cc(NC(=O)Cc2ccccc2F)ncc1C(F)(F)F	12	53*
c1ccc(Nc2ccnc(Nc3ccncc3)n2)cc1	3	17
CCCc1nc(C(C)(C)O)c(C(=O)OCc2oc(=O)oc2C)n1Cc1ccc(-c2ccccc2-c2nn[nH]n2)cc1	.	-4
Cc1cc(NCCN2CCOCC2)nc(-c2ccc(C(N)=O)cc2)n1	5	-9
CNC(=O)c1ccccc1Nc1cc(Nc2ccc(C(=O)N3CC[C@H](O)C3)cc2OC)ncc1C(F)(F)F	8	88*
O=C1c2c(O)cccc2C(C2OC(CO)[C@@H](O)[C@H](O)[C@H]2O)c2cc(CO)cc(O)c21 (stereo not given in full)	.	-1
COc1ccc(CCNc2nc(Nc3ccncc3)nc3c2ncn3CCN2CCCC2=O)cc1	4	19
N[C@H]1CC[C@@H](C(=O)Nc2ccc3[nH]ncc3c2)C1	6	72*
c1ccc(Nc2nc(N3CCN(c4ccccn4)CC3)nc3c2ncn3C2CCCCC2)cc1	18	-3
O=[N+]([O-])c1ccc2c(cnn2-c2ccnc(NCCN3CCOCC3)n2)c1	-16	2
OCCNc1nc(NCc2ccc3c(c2)OCO3)nc2c1ncn2-c1ccccc1	-6	3
O=C(NCC(O)c1ccc(Cl)cc1)c1cn(-c2ccc3[nH]ncc3c2)nn1 (stereo not given)	-18	-2
CNC(=O)c1ccccc1Nc1cc(NC(=O)C2CCc3ccccc32)ncc1C(F)(F)F (stereo not given)	4	34
Cc1nn(C)c(C)c1-c1nc(Nc2ccccc2)c2ncn(C3CCCCC3)c2n1	10	0
C=C(C)C(=O)Oc1cccc(N2C(=O)c3cccc([N+](=O)[O-])c3C2=O)c1	.	7
CC(=O)Nc1ccc(Nc2cc(Nc3ccncc3)ncn2)cc1	-2	79*
CC(C)n1cnc2c(NCCOc3ccccc3)nc(Nc3ccc(-n4ccnc4)cc3)nc21	27	-2
